Holding throughout (assay): NCI-60 one-dose screen, 48 h (100 = growth as untreated, 0 = no growth, -100 = all killed)
The test system of one experiment is T-47D breast. The conditions noted are these: 10 µM.
For another experiment, the system named is BT-549 breast. The following applies: 10 µM.
The test system of a further experiment is MDA-MB-435 melanoma. The conditions noted are these: 10 µM.
Another experiment deals with SW-620 colon. The conditions noted are these: 10 µM.
Another experiment relates to MCF7 breast. The following applies: 10 µM unless noted.
The test system of another experiment is HCT-116 colon. The conditions noted are these: 10 µM.
The subject of a further experiment is HCC-2998 colon. The conditions noted are these: 10 µM.
Another experiment concerns KM12 colon. The conditions noted are these: 10 µM.

Each structure is given as a SMILES string. This is part of a sample that, as a whole, favours compounds with a hit. Of some 83,000 tested, about 20% had one in any assay.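 In brief: 96-well plates, 48 h treatment, single concentration, percent growth endpoint.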 Unmarked numbers belong to inactive results. Activity calls are given as the source filed them. How the source made its calls: active means growth percent below 10; inactive means the rest.

Data on 17 compounds can be found in PubChem BioAssay (NCI).

Take `O=C(NN=C1CCCCC1)C(=O)NN=C1CCCCC1`: the growth in the experiment with T-47D breast was 99.7%; in the experiment with BT-549 breast, 100%; in the experiment with MDA-MB-435 melanoma it was 117%; with SW-620 colon, 117%; with MCF7 breast it was 92.5%; with HCT-116 colon, 106%. The growth was 113% in the experiment on HCC-2998 colon and 105% in the experiment with KM12 colon.

For the compound `CC(C(=O)O)(C1CCCCC1)C1(O)CCCCC1` (stereo unspecified), the growth was 102% in the experiment with T-47D breast; 103% in the experiment with BT-549 breast; 105% in the experiment with MDA-MB-435 melanoma; 105% with SW-620 colon; 105% in the experiment with MCF7 breast; 104% in the experiment with HCT-116 colon. Further, the growth in the experiment with HCC-2998 colon was 96.3%; in the experiment on KM12 colon, 98.4%.

Consider `COc1cc(/C=N\Nc2ccccc2)ccc1OC(=O)c1ccccc1`, for which the growth in the experiment with T-47D breast is 36.1%; with BT-549 breast it was 91%; with MDA-MB-435 melanoma, 44.5%; in the experiment with SW-620 colon, 69.8%; with MCF7 breast, 56.4%; in the experiment with HCT-116 colon it was 71.3%. The growth in the experiment on HCC-2998 colon is 74.9%; in the experiment on KM12 colon, 8.69% (active).

Take `COC(=O)Nc1cccc(Cl)c1OC`: the growth was 104% in the experiment with T-47D breast; 111% in the experiment with BT-549 breast; 101% with MDA-MB-435 melanoma; 71.7% in the experiment with SW-620 colon; 104% with MCF7 breast; 107% in the experiment on HCT-116 colon. In addition, the results for the growth with HCC-2998 colon and with KM12 colon were 104% and 111%, respectively.

On to `N#C/C(=C\c1cc(O)c(O)c(O)c1)C(N)=O`, for which the growth in the experiment with T-47D breast is 110%; with BT-549 breast, 96.5%; with MDA-MB-435 melanoma, 89.4%; with SW-620 colon, 116%; in the experiment on MCF7 breast, 100%; in the experiment with HCT-116 colon, 92.8%. For the same compound, the values for the growth in the experiment with HCC-2998 colon and in the experiment with KM12 colon were 98.3% and 103%, respectively.

Take `COc1cc2nc3cc([N+](=O)[O-])ccc3c(Cl)c2cc1OC`: the growth in the experiment on T-47D breast was 83.2%; with BT-549 breast, 51.3%; in the experiment on MDA-MB-435 melanoma it was 93.2%; with SW-620 colon, 104%; with MCF7 breast, 83%; in the experiment with HCT-116 colon, 95.7%. The growth in the experiment with HCC-2998 colon was 106%; in the experiment with KM12 colon it was 110%.

On to `COc1cc(C2c3cc4c(cc3C3OC(=O)C2C3CO)OCO4)cc(OC)c1OC` (stereo unspecified), for which the growth was 70.6% with T-47D breast; -24.4% (active) in the experiment with BT-549 breast; -45% (active) with MDA-MB-435 melanoma; 23.1% in the experiment on SW-620 colon; 17% in the experiment with MCF7 breast; 7.29% (active) in the experiment on HCT-116 colon. For the same compound, the growth in the experiment with HCC-2998 colon is 19%; in the experiment with KM12 colon it was 1.84% (active).

Regarding `CCN(CC)CCCC(C)Nc1ccnc(/C=C/c2ccc(Cl)cc2)c1` (stereo unspecified), the growth with T-47D breast was -4.4% (active); in the experiment on BT-549 breast, 29.1%; with MDA-MB-435 melanoma it was -53.4% (active); in the experiment with SW-620 colon, -53.2% (active); in the experiment with MCF7 breast it was -26.6% (active); in the experiment on HCT-116 colon it was -10.5% (active). In addition, the growth was -23.6% (active) in the experiment on HCC-2998 colon and 25.3% in the experiment on KM12 colon.

For `CCCC(=O)c1cc(C)ccc1OC`, the growth was 105% in the experiment on T-47D breast; 107% with BT-549 breast; 116% in the experiment with MDA-MB-435 melanoma; 114% with SW-620 colon; 103% in the experiment on MCF7 breast; 107% with HCT-116 colon. Moreover, the growth with HCC-2998 colon is 111%; with KM12 colon, 110%.

`Sc1ccc(Nc2c3ccccc3nc3ccccc23)cc1`: the growth with T-47D breast is 38%; in the experiment with BT-549 breast, 94.6%; in the experiment with MDA-MB-435 melanoma it was 92.8%; in the experiment with SW-620 colon, 61.3%; with MCF7 breast it was 71.7%; in the experiment with HCT-116 colon it was 96.4%. Moreover, the growth with HCC-2998 colon is 68.9%; with KM12 colon it was 65.5%.

Consider `Nc1ccc(N=Nc2ccc(S(=O)(=O)O)cc2)c2ccccc12`, for which the growth in the experiment on T-47D breast was 57.3%; in the experiment on BT-549 breast, 102%; in the experiment on MDA-MB-435 melanoma, 98.6%; in the experiment on SW-620 colon, 88.7%; in the experiment with MCF7 breast, 91.4%; in the experiment on HCT-116 colon, 89%. Also, the results for the growth in the experiment with HCC-2998 colon and with KM12 colon were 88.3% and 99.2%, respectively.

Consider `Cc1cc(Cc2cc(C)c(N)cc2N)c(N)cc1N`, for which the growth with T-47D breast was 83.5%; in the experiment with BT-549 breast, 98.3%; with MDA-MB-435 melanoma it was 106%; in the experiment with SW-620 colon, 90.8%; with MCF7 breast, 88.6%; in the experiment with HCT-116 colon, 94.8%. The growth with HCC-2998 colon was 108%; in the experiment on KM12 colon, 99.5%.

With `Nc1ncnc2c1nc(N)n2C1OC(CO)C(O)C1O` (stereo unspecified), the growth in the experiment on T-47D breast was -46.3% (active); in the experiment with BT-549 breast, -83.6% (active); with MDA-MB-435 melanoma, -80.3% (active); with SW-620 colon, -11.8% (active); in the experiment on MCF7 breast, -20.5% (active); in the experiment on HCT-116 colon, 1.19% (active). Further, the growth in the experiment with HCC-2998 colon is -82% (active); with KM12 colon, -77.3% (active).

For `O=c1[nH]cc(Cl)cc1O`, the growth in the experiment on T-47D breast is 70.5%; in the experiment with BT-549 breast, 90.6%; with MDA-MB-435 melanoma, 76.4%; in the experiment on SW-620 colon, 98.6%; with MCF7 breast, 91.2%; in the experiment on HCT-116 colon, 94.3%. Besides, the growth in the experiment on HCC-2998 colon was 96.9%; with KM12 colon it was 57.7%.

As to `CCCCOC(=O)c1ccc(C(C)C)cc1`, the growth in the experiment with T-47D breast was 88.7%; with BT-549 breast, 92.1%; in the experiment with MDA-MB-435 melanoma, 103%; in the experiment with SW-620 colon it was 111%; in the experiment with MCF7 breast it was 94.9%; with HCT-116 colon it was 85.4%. The growth with HCC-2998 colon is 107%; in the experiment on KM12 colon, 104%.

For the compound `NC(=O)c1ccc(N=C(N)N=C(N)N)cc1`, the growth with T-47D breast was 95.7%; with BT-549 breast it was 108%; in the experiment with MDA-MB-435 melanoma, 85%; in the experiment on SW-620 colon, 104%; in the experiment on MCF7 breast, 92.7%; with HCT-116 colon, 105%. For the same compound, the figures for the growth in the experiment on HCC-2998 colon and in the experiment on KM12 colon were 97.7% and 99.3%, respectively.

As to `O=C(NCCNC(=O)c1ccc(Cl)cc1Cl)c1ccc(Cl)cc1Cl`, the growth was 99.3% in the experiment on T-47D breast; 111% with BT-549 breast; 106% in the experiment with MDA-MB-435 melanoma; 113% in the experiment on SW-620 colon; 102% with MCF7 breast; 104% with HCT-116 colon. Moreover, the growth in the experiment with HCC-2998 colon was 100%; in the experiment on KM12 colon, 105%.
